# PubChem BioAssay (EPA / NIEHS)
# “And” between values parts separate entries of the source, which are not always exact repeats. Equal entries are not always repeated. Results filed as inconclusive are left out. The source made the active and inactive calls. Rule for the calls, unless noted: active = hit-call score of the fitted dose curve at least 0.9, where 1 is the maximum; inconclusive = response in the unintended direction; inactive = score below 0.9.
# How the values were obtained:
# [1] = system: SERPINA7 (gene 6906); assay: CCTE_GLTED_hTBG: CCTE's human Thyroxine-binding Globulin (TBG) Inhibition Assay, Great Lakes Toxicology and Ecology Division (GLTED) Lab (AID 2284343);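 note: active chemicals lower fluorescence versus DMSO baseline by displacing probe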
# How it was run: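 Fluorescence (ex 380/em 475) reports ANSA displaced from human TBG after a 2 h incubation with test chemical, without cells. Loss of signal indicates displacement, with DMSO serving as baseline.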
# [2] = VALA_TUBIPS_Agonist_CellCount: Viability Assessment in the VALA Sciences human iPS-derived Endothelial Tubule Formation (TUBIPS) Agonism Assay (AID 2284338)
# Procedure: VALA_TUBIPS_Agonist is a cell-based, multiplexed assay that uses human iPS-derived endothelial cells (iPSC). Measurements were taken 72 hours after chemical dosing in a 96-well plate.VALA_TUBIPS_Agonist_CellCount is the one of two assay components measured from the VALA_TUBIPS_Agonist assay. It is designed to make measurements of viability, a form of viability reporter, as detected with fluorescence intensity signals by HCS Fluorescent Imaging technology. Data from the assay component VALA_TUBIPS_Agonist_CellCount was analyzed at the endpoint, VALA_TUBIPS_Agonist_CellCount, in the positive analysis fitting direction relative to DMSO as the negative control and baseline of activity. Using a type of viability reporter, loss-of-signal activity can be used to understand viability. To generalize the intended target to other relatable targets, this assay endpoint is annotated to the cell cycle intended target family, where the subfamily is cell count.
# This HUVEC-HDF assay was designed to detect chemical suppression of tubulogenesis, i.e. antagonism. To measure tubulogenesis antagonism, HUVEC cells were co-cultured with HDF cells at a 1:3 ratio for 3-days in 10 ng/ml VEGF (i.e., favorable conditions with growth factors), then changed to assay medium containing 10 ng/ml VEGF and ToxCast compounds for an additional 3-day period. […]
# [3] = CCTE_Mundy_HCI_iCellGluta_NOG_NeuronCount: CCTE's Neurite Outgrowth Assay in iCellGluta cells for Neuron Count, Mundy Lab (AID 2284340);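 note: cells fixed about 48 h after compound addition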
# How it was run: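 Neuron count read by automated high-content imaging of Hoechst 33342 and betaIII-tubulin/Alexa Fluor-488 labelling in human iPSC glutamatergic neurons. Activity fitted relative to DMSO.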
# [4] = CCTE_Mundy_HCI_iCellGluta_NOG_NeuriteCount: CCTE's Neurite Outgrowth Assay in iCellGluta cells for Neurite Count, Mundy Lab (AID 2284342);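 note: chemical exposure about 48 hours starting 2 hours after plating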
# [5] = CCTE_Deisenroth_H295R-HTRF_384WELL_ESTRADIOL: CCTE's H295R-HTRF Assay Evaluation of Estradiol Concentration, Deisenroth Lab (AID 2284361; active = hit-call score of the fitted dose curve at least 0.9, where 1 is the maximum; inactive = score below 0.9); conditions: actives raise or lower the signal
# Procedure: CCTE_Deisenroth_H295R-HTRF_384WELL assay is a cell-based, multiplex-readout assay that uses H295R, a human adrenocortical carcinoma cell line, with measurements taken at 48 hours after chemical dosing in a 384-well microplateCCTE_Deisenroth_H295R-HTRF_384WELL_ESTRADIOL is one of 3 assay components calculated in the CCTE_Deisenroth_H295R-HTRF_384WELL assay (2 hormones and 1 viability components). It is designed to make measurements of hormone induction, a form of inducible reporter, as detected with Homogenous Time Resolved Fluorescence immunoassay technology.This assay endpoint, CCTE_Deisenroth_H295R-HTRF_384WELL_ESTRADIOL, was analyzed with bidirectional fitting relative to DMSO as the negative control and baseline of activity. Using a type of inducible reporter, gain or loss-of-signal activity using Homogenous Time Resolved Fluorescence technology was used to understand synthesis of estradiol in the H295R cell line at 48hr of chemical exposure. […]
# Standard operating procedures for the cell culture medium, maintenance, expansion, and cryopreservation of the NCI-H295R adrenocortical carcinoma adherent cell line were adopted directly from guideline specifications7,13. […] Fluorescent endpoint measurements are conducted with a microplate reader equipped with an HTRF-compatible filter set (ex: 320 (10) […]; em: 620 (10) and 665 (10) nM). […]
# [6] = CCTE_Deisenroth_H295R-HTRF_384WELL_TESTOSTERONE: CCTE's H295R-HTRF Assay Evaluation of Testosterone Concentration, Deisenroth Lab (AID 2284373; active = hit-call score of the fitted dose curve at least 0.9, where 1 is the maximum; inactive = score below 0.9); conditions: actives raise or lower the signal
# How it was run: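 Secreted testosterone was quantified by HTRF immunoassay of medium from human adrenocortical H295R cells after 48 h chemical exposure at 0.001–100 uM final. Gain or loss was fitted against DMSO. ATP-based viability was read on matched wells, five experimental replicates.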
# [7] = CCTE_Deisenroth_H295R-HTRF_384WELL_CTOX: Cytotoxicity Assessment in CCTE's H295R-HTRF Assay, Deisenroth Lab (AID 2284380)
# How it was run: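 Luminescent ATP viability readout (CellTiter-Glo 2.0), multiplexed on plates used for hormone sampling, after 48 h chemical exposure. Human H295R cells; final concentrations 0.001–100 uM in nine steps, technical triplicates, five experiments; DMSO baseline.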
# [8] = Tanguay_ZF_120hpf_MO24: Oregon State University Tanguay Lab 24 Hour Post-fertilization zebrafish Assay for Mortality (AID 2284389; active = hit-call score of the fitted dose curve at least 0.9, where 1 is the maximum; inactive = score below 0.9)
# Procedure: (§1) Tanguay_ZF_120hpf is a whole embryo, multiplexed endpoint assay using zebrafish larvae exposed for 120 hours post fertilization on a 96-well plate.Tanguay_ZF_120hpf_MO24 is one of one assay component(s) measured or calculated from the Tanguay_ZF_120hpf assay. It is designed to make measurements of zebrafish development as detected with brightfield microscopy of developing zebrafish embryos.Data from the assay component Tanguay_ZF_120hpf_MO24 was analyzed into 1 assay endpoints. This assay endpoint, Tanguay_ZF_120hpf_MO24, was analyzed in the positive analysis fitting direction relative to DMSO as the negative control and baseline of activity. […]
# (§2) Zebrafish husbandry: Tropical 5D wild-type adult zebrafish were housed in at an approximate density of 1000 per 100 gallon tank at the Sinnhuber Aquatic Research Laboratory, Oregon State University, Corvallis, OR. […] At 24 hpf, embryos were assessed for photomotor response using a custom photomotor response analysis tool (PRAT) and for developmental toxicity endpoints (MO24: mortality at 24 hpf, DP: developmental progression, SM: spontaneous movement, and NC: notochord distortion). At 120 hpf, locomotor activity was measured using Viewpoint Zebralab and assessed for 13 endpoints. […] If mortality occurred for an embryo (at either 24 or 120 hpf), the non-mortality endpoints were not measured.
# [9] = Tanguay_ZF_120hpf_DP24: Oregon State University Tanguay Lab 24 Hour Post-fertilization zebrafish Assay for Delayed Development (AID 2284390; active = hit-call score of the fitted dose curve at least 0.9, where 1 is the maximum; inactive = score below 0.9)
# Procedure: as §1, with “plate.Tanguay_ZF_120hpf_DP24” for “plate.Tanguay_ZF_120hpf_MO24”, “Tanguay_ZF_120hpf_DP24” for “Tanguay_ZF_120hpf_MO24”, “Tanguay_ZF_120hpf_DP24,” for “Tanguay_ZF_120hpf_MO24,”
# as §2
# [10] = Tanguay_ZF_120hpf_CRAN: Oregon State University Tanguay Lab 120 Hour Post-fertilization zebrafish Assay for Craniofacial Malformation (AID 2284397; active = hit-call score of the fitted dose curve at least 0.9, where 1 is the maximum; inactive = score below 0.9)
# Procedure: as §1, with “plate.Tanguay_ZF_120hpf_CRAN” for “plate.Tanguay_ZF_120hpf_MO24”, “Tanguay_ZF_120hpf_CRAN” for “Tanguay_ZF_120hpf_MO24”, “Tanguay_ZF_120hpf_CRAN,” for “Tanguay_ZF_120hpf_MO24,”
# as §2
smiles,measurement,setting,value
C[C@H]1CCCC(=O)CCC/C=C/c2cc(O)cc(O)c2C(=O)O1,AC50,[1],50 µM (active)
CC(C)(C)c1cc(O)ccc1O,AC50,[2],50 µM (active)
CCOP(=S)(OCC)Oc1nc(Cl)c(Cl)cc1Cl,AC50,[1],18.6 µM (active)
CCC(C)(C)c1ccc(O)c(C(C)(C)CC)c1,AC50,[1],13.3 µM (active)
COP(=O)(OC)O/C(=C\Cl)c1cc(Cl)c(Cl)cc1Cl,AC50,[3],51.5 µM (active)
same,AC50,[4],51.5 µM (active)
same,AC50,[1],10.1 µM (active)
CCCCCCCCc1ccc(O)cc1,AC50,[1],36 µM (active)
ClCC(Cl)CCl,outcome,[2],inactive
COP(=S)(OC)Oc1ccc(Sc2ccc(OP(=S)(OC)OC)cc2)cc1,AC50,[1],2.89 µM (active)
Fc1ccc(C2(Cn3cncn3)OC2c2ccccc2Cl)cc1 (centres undefined),AC50,[5],1.14 µM (active)
same,AC50,[6],1.23 µM (active)
same,outcome,[7],inactive
COc1cc(-c2ccc(N)c(OC)c2)ccc1N,AC50,[1],19.3 µM (active) and 32.2 µM (active)
O=C(O)C(F)(F)C(F)(F)C(F)(F)C(F)(F)C(F)(F)C(F)(F)C(F)(F)C(F)(F)C(F)(F)C(F)(F)F,AC50,[1],2.7 µM (active) and 47.2 µM (active)
same,outcome,[8],inactive
same,outcome,[9],inactive
same,outcome,[10],inactive
O=C(Cc1ccccc1)c1ccccc1,AC50,[1],10 µM (active)
CC(C)c1cccc(C(C)C)c1O,AC50,[1],44.1 µM (active)
C=C(C)C(=O)[O][Sn]([CH2]CCC)([CH2]CCC)[CH2]CCC,AC50,[3],0.202 µM (active)
same,AC50,[4],0.188 µM (active)
Oc1ccc(-c2ccccc2)cc1,AC50,[1],31.2 µM (active)
ClC1(Cl)C2(Cl)C3(Cl)C4(Cl)C(Cl)(Cl)C5(Cl)C3(Cl)C1(Cl)C5(Cl)C24Cl (centres undefined),outcome,[1],inactive
